Results as given in ChEMBL document CHEMBL1157539, “Thousands of chemical starting points for antimalarial lead identification” (Nature, 2010).

Key:
Format in all cases: functional
[1] = test system: Plasmodium falciparum; assay: GSK_TCMDC: Inhibition of Plasmodium falciparum 3D7 in whole red blood cells, using parasite LDH activity as an index of growth. Test compounds present at 2uM
[2] = test system: Plasmodium falciparum; assay: GSK_TCMDC: Inhibition of Plasmodium falciparum Dd2 in whole red blood cells, using parasite LDH activity as an index of growth. Test compounds present at 2uM
[3] = test system: HepG2; assay: GSK_TCMDC: Percent inhibition of human HepG2 cell line. Test compounds present at 10uM.

| Compound | Inhibition [1] | Inhibition [2] | Inhibition [3] |
| --- | --- | --- | --- |
| O=C(NCCN1CCC(c2ccncc2)CC1)c1cccc(Nc2nccc(Nc3ccc(Oc4ccccc4)cc3)n2)c1 | 100% | 91% | 60% |
| Cc1cccc2nc(-c3ccc(-c4cccc(CNCc5ccccc5)c4)cc3)[nH]c12.O=C(O)C(F)(F)F | 100% | 52% | 3% |
| CC1CN(c2cnn(Cc3ccc(NC(=O)Nc4ccc(F)cc4[N+](=O)[O-])cc3)c(=O)c2Cl)CC(C)N1.O=C(O)C(F)(F)F (stereo not drawn) | 89% | 10% | 4% |
| CCn1cc(C=C2Oc3c(ccc(O)c3CN3CCCCC3)C2=O)c2cc(OC)ccc21 | 99% | 99% | 0% |
| COc1ccc(-c2cccc(NC(=O)c3ccc(Cl)cc3)c2)cc1CN(C)CCN(C)C.O=C(O)C(F)(F)F | 99% | 61% | 37% |
| O=C(Nc1cccc(-c2csc(NC(=O)c3ccc4ccccc4c3)n2)c1)c1ccc2ccccc2c1 | 89% | 35% | 3% |
| CC(C)C[C@@H](C(=O)Nc1ccc(Cc2ccc(NC(=O)[C@H](CC(C)C)N(C)C(=O)OC(C)(C)C)cc2)cc1)N(C)C(=O)OC(C)(C)C | 92% | 57% | 17% |
| Br.CC1(C)NC(N)=NC(=N)N1OCCCOc1c(Cl)cc(Cl)cc1Cl | 94% | 97% | 65% |
| COc1ccccc1N1CCN(c2cccc3c2nc(-c2cncc(C#N)c2)n3CCNCc2ccccc2)CC1.O=C(O)C(F)(F)F | 100% | 81% | 0% |
| CC(=O)Nc1cccc(C(=O)Nc2cccc(-c3ccc(-c4nc5cc(C(F)(F)F)ccc5[nH]4)s3)c2)c1 | 98% | 46% | 80% |
| COc1ccc(CCCCN2C(=O)C(c3ccccc3)(c3ccccc3)N=C2N)cc1.O=C(O)C(F)(F)F | 97% | 95% | 40% |
| COc1cc(C(=O)N2CCOC(CCN3CCC(Cc4ccc(F)cc4)CC3)(c3ccc(Cl)c(Cl)c3)C2)cc(OC)c1OC (stereo not drawn) | 88% | 58% | 44% |
| COc1ccc2[nH]c(C)cc(=NN=Cc3ccccc3)c2c1 | 80% | 6% | 4% |
| O=C(Nc1ccc(Oc2ccccc2)cc1)N(Cc1ccc(-c2ccc(CN3CCNCC3)cc2)cc1)C1CCN(Cc2ccccc2)CC1.O=C(O)C(F)(F)F | 100% | 73% | 31% |
| Cc1nc2c(c(O)c1Cl)-c1ccc(Oc3cccc(C(F)(F)F)c3)cc1C2=O | 98% | 97% | 25% |
| CCCCCCCN(Cc1ccc(OC(C)(C)C(=O)OCC)cc1)C(=O)Nc1ccccc1OCC | 93% | 94% | 0% |
| O=C(Nc1cccc(-c2cccc(-c3nc4cc(F)ccc4[nH]3)c2)c1)Nc1ccc2c(c1)OCO2 | 100% | 49% | 30% |
| CCCCCCOc1ccc(N2C(N)=NC(N)=NC2(C)C)cc1.Cl | 98% | 0% | 5% |
| CNC(=O)c1cnc(Nc2ccc(OCC(O)CN(C)C)cc2)nc1Nc1cccc([N+](=O)[O-])c1.O=C(O)C(F)(F)F (stereo not drawn) | 100% | 94% | 52% |
| COc1ccc2nccc([C@@H](O)CN3CCC(NCc4cc5ccccc5nc4O)CC3)c2c1.Cl | 97% | 0% | 0% |
| O=C(NCc1cccc(F)c1)Nc1cccc(-c2ccc(-c3nc4cc(C(F)(F)F)ccc4[nH]3)cc2)c1 | 98% | 20% | 50% |
| CCn1c(Sc2ccc(C#N)c([N+](=O)[O-])c2)nnc1-c1ccc(Cl)cc1 | 97% | 93% | 0% |
| Cl.O=C(Nc1ccc2c(c1)CCN(C1CCC1)CC2)c1ccc(-n2ccnc2)cn1 | 92% | 0% | 8% |
| COC(=O)C(=O)c1c(-c2ccccc2)c(-c2ccc(OC)c(OC)c2)c2c3cc(OC)c(OC)cc3ccn12 | 97% | 89% | 2% |
| CCCN(CCC)C(=O)c1cc(C(=O)N[C@@H](Cc2ccccc2)[C@H](O)CNCc2cccc(OC)c2)cc(N2CCCCS2(=O)=O)c1 | 97% | 99% | 0% |
| CN1CCCC(CN2CCN(Cc3ccc(-c4cccc(-c5nc6ccccc6[nH]5)c4)cc3)CC2)C1.O=C(O)C(F)(F)F (stereo not drawn) | 100% | 100% | 57% |
